# Compound activity: PubChem, several laboratories
# 3CLpro inhibitor: SARS-CoV 3CLpro protease inhibitors, primary screen, biochemical, quenched FRET | AID 1706, 2009 | inhibition, % at 6 µM | 290,000 tested, 0.14% active | Replicase polyprotein 1ab (Severe acute respiratory syndrome coronavirus), P0C6X7 | recombinant SARS-CoV 3CLpro, quenched FRET peptide cleavage; in the data active means inhibition above about 12%
# PrPC surface inh: inhibitors of human cell surface prion protein PrPC, primary screen, cell-based, TR-FRET | TR-FRET read-out | AID 720596, 2013 | 370,000 tested, 0.43% active | inhibition, % at 13.8 µM; in the data active means inhibition above about 24%
# CCHFV vOTU inh: CCHFV vOTU protease inhibitors, primary screen, biochemical, Pep-AMC substrate, fluorescence | Crimean-Congo hemorrhagic fever virus L polyprotein viral ovarian tumor (vOTU) protease … | inhibition, % at 11.5 µM | 370,000 tested, 0.55% active | AID 651958, 2012; in the data active means inhibition above about 30%
# PrP 5UTR inh: inhibition of PrP 5' UTR reporter expression | cell-based PrP 5' UTR mRNA reporter, plate reader | inhibition, % (no concentration beside the values) | 340,000 tested, 0.35% active | AID 488862, 2010; in the data active means inhibition above about 52%
# PrP UTR cherry: prion 5' UTR mRNA inhibition, cherry-pick retest; shares compounds with PrP 5UTR inh; cell-based prion protein 5' UTR reporter, plate reader; inhibition, % at 2.5 µM; 1,100 tested, 48% active; in the data active means inhibition above about 54%; inconclusive means no clear call, values can overlap the other calls
# A number is an active result; 0 = inactive; ? = inconclusive; - = no result shown. An excerpt weighted towards active compounds, which were near 1.3% of everything screened.
SMILES,3CLpro inhibitor,PrPC surface inh,CCHFV vOTU inh,PrP 5UTR inh,PrP UTR cherry
c1ccc(-c2noc(-c3ccc4c(c3)OCO4)n2)nc1,0,0,0,85.9,84.5
Fc1ccc(-c2nnc(NC3=NCCCCC3)o2)cc1,0,0,0,78,64
C=CC[C@H](CC(=O)N(CCO)Cc1ccccc1)C(=O)N[C@H](COC(=O)[C@H](CC=C)CC(=O)OC(C)(C)C)Cc1ccccc1,-,0,0,0,-
CSc1ccc(COC(=O)c2cc([N+](=O)[O-])ccc2N2CCOCC2)cc1,-,0,0,72,89
CCCCn1c(NC(=O)c2ccco2)c(S(=O)(=O)c2ccc(C)cc2)c2nc3ccccc3nc21,0,0,0,0,-
COCCn1c(C)cc(C(=O)COC(=O)c2cccc(O)c2)c1C,0,0,0,83,79
Cc1ccc(C(=O)O/N=C(\N)c2ccccn2)c(C)c1,0,0,0,94.9,96.9
CCCCCC(=O)NC(=S)Nc1ccc(Br)cc1C,0,0,0,57,0
Cc1cccc(CNc2ncc(-c3cccc([N+](=O)[O-])c3)n2C)c1,0,0,0,0,-
O=C(Nc1nccs1)c1nc[nH]c1C(=O)N1CCN(c2ccccc2)CC1,-,0,0,0,-
CC(C)(C)c1ccc(-c2noc(CCC(=O)Nc3cccnc3)n2)cc1,0,0,0,65,0
O=C(NCCc1ccccc1F)/C(=C/c1cccnc1)NC(=O)c1ccccc1,0,0,0,0,-
c1ccc(-c2nnc(NC3=NCCC3)o2)cc1,0,0,0,0,-
O=c1[nH]c2cc([N+](=O)[O-])ccc2c2ccc([N+](=O)[O-])cc12,-,0,0,88,0
Cc1ccc(C(=O)c2cc([N+](=O)[O-])ccc2N2CCOCC2)c(C)c1,0,0,0,75,86
Cc1ccccc1C(=O)O/N=C(\N)c1ccccc1,0,0,0,56.1,54.9
O=c1c(Cl)c(N2CCCCC2)cnn1-c1nc2ccccc2[nH]1,0,0,0,74.8,69.2
CC(=O)CSc1ccc(-c2nc3cc(C)c(C)cc3[nH]2)cn1,0,0,0,81.8,74.0
CSc1ccccc1OCc1cc(C(=O)N(C)Cc2cc(C)[nH]n2)no1,0,0,0,0,-
CCOCCCNC(=O)CN1C(=O)COc2ccc(S(=O)(=O)N3CCOCC3)cc21,0,0,0,0,-
O=c1c2ccccc2cnn1-c1nc2ccccc2[nH]1,0,0,0,91.7,90.9
Cc1ccc(-n2cc(S(=O)(=O)c3ccc(C)cc3)[nH]c2=O)cc1,0,0,0,0,-
COc1ccccc1OCCC(=O)OCC(=O)NCc1ccc(Cl)cc1,0,0,0,0,-
O=C(NCc1ccccc1F)c1ccc(S(=O)(=O)Nc2cccc(C(F)(F)F)c2)cc1,0,0,0,0,-
CC1OC(OC2CC(O)C3(CO)C4C(O)CC5(C)C(C6=CC(=O)OC6)CCC5(O)C4CCC3(O)C2)C(O)C(O)C1O (stereo unspecified),-,0,0,91.1,92.7
SMILES,3CLpro inhibitor,PrPC surface inh,CCHFV vOTU inh,PrP 5UTR inh,PrP UTR cherry
Cc1ccc(C2=NS(=O)(=O)N(C)C(C(=O)N3CCCCC3)=C2)cc1,0,0,0,0,-
CCCCN1C(=O)C(NC(C)=O)c2cc(Br)ccc21 (stereo unspecified),0,0,0,0,-
COCCn1c(C)cc(C(=O)CSc2nnnn2C2CCCC2)c1C,-,0,0,64,57
CSC(=Nc1ccccc1)N=C(SCc1ccccc1)N(C)C,-,0,0,74,0
Cc1ccc2c(c1)C(=O)c1c(C(=O)O)cccc1-2,0,0,0,78,0
C/C(CC(=O)Nc1ccc(N(C)C)cc1)=N\NC(=O)c1ccccn1,0,0,0,0,-
Nc1ccn([C@@H]2O[C@H](CNCc3cccc(OC4CCCC4)c3)[C@@H](O)[C@H]2O)c(=O)n1,-,0,0,-,-
COc1ccc(CN2C(=O)NC(=O)/C(=C/c3ccc([N+](=O)[O-])s3)C2=O)cc1,0,0,0,0,-
CCC(C)NC(=O)CC1Oc2ccc(C)cc2NC1=O (stereo unspecified),0,0,0,0,-
CCCN1CCN(CC(=O)Nc2nnc(C)s2)CC1,0,0,0,52,0
Cc1cc(C(=O)COc2cccnc2[N+](=O)[O-])c(C)n1-c1ccccc1,0,0,0,58,?
CCc1noc(C)c1C(=O)N(C)CC(=O)Nc1cccc(OC)c1,-,0,0,88.7,0
CC(=O)CSc1ccc(-c2nc3ccccc3[nH]2)cn1,0,0,0,0,-
COC1=C(C)C(=O)C2=C(C1=O)C(CO)N1C(C#N)C3CC4C(C1C2N1CCOC41)N3C (stereo unspecified),-,0,0,76.5,92.0
C[C@H](CO)N1C[C@H](C)[C@@H](CN(C)S(C)(=O)=O)Oc2ccc(NS(=O)(=O)c3cn(C)cn3)cc2C1=O,-,0,0,89.8,0
C=CCn1c(SCC(=O)Nc2ccc(Cl)cn2)nnc1C1CC1,0,0,0,0,-
O=c1[nH]c2cc([N+](=O)[O-])ccc2c2ccccc12,-,0,0,0,-
CCCNS(=O)(=O)c1cccc(C(=O)OCc2cc(=O)oc3cc(OC)ccc23)c1,0,0,0,57,69
O=C(CCl)N1N=C(c2ccco2)CC1c1cccs1 (stereo unspecified),0,-,-,0,-
CCOC(=O)CNc1nc(C(C)(C)C)nc2c1nnn2Cc1ccccc1,0,0,0,0,-
CN(C)C(=O)c1cc(C(=O)c2c(F)cccc2F)c[nH]1,0,0,0,67.6,0
Cc1ccc2nc(NC(=O)c3ccco3)sc2c1,0,0,0,59.3,0
CCCN(CC(=O)Nc1ccc(F)c(F)c1F)C(=O)C1CC(=O)N(Cc2ccccc2)C1 (stereo unspecified),-,0,0,0,-
O=C(Nc1ccccc1Cc1ccccc1)C1CC(=O)N(c2ccc3c(c2)OCCO3)C1 (stereo unspecified),0,0,0,0,-
Cc1ccc(S(=O)(=O)N2CCN(C(=O)N(C)C)CC2)cc1,0,0,0,62,0
SMILES,3CLpro inhibitor,PrPC surface inh,CCHFV vOTU inh,PrP 5UTR inh,PrP UTR cherry
O=C(Nc1ccc(NC(=S)NC(=O)c2cccs2)cc1)c1ccco1,0,0,0,0,-
COc1cccc2c1C(=O)c1c(O)c3c(c(O)c1C2=O)CC(O)(C(C)=O)CC3OC1CC(O)C(O)C(C)O1 (stereo unspecified),-,0,0,0,-
CCC(=O)c1ccc(Oc2nc3c(c(=O)n(C)c(=O)n3C)n2CC)cc1,0,0,0,57.7,0
NCCCCNCCCN,-,0,0,0,-
O=C(c1oc(=O)c2ccccc2c1-c1ccccc1)N1CCC(O)CC1,0,0,0,68,0
N/C(=N\OC(=O)c1ccccc1Cl)c1ccccn1,0,0,0,76.1,71.1
COCCNC(=O)CN1C(=O)c2cccc3cccc1c23,0,0,0,0,-
COC(=O)c1cc(C(=O)c2ccc(C(C)(C)C)cc2)c[nH]1,0,0,0,0,-
COc1cccc(C2/C(=C(\O)c3ccc4c(c3)OCCO4)C(=O)C(=O)N2CCCn2ccnc2)c1 (stereo unspecified),0,0,0,0,-
O=C(NCc1ccccn1)C1CCC(=O)N(Cc2ccc(Cl)cc2)C1 (stereo unspecified),0,0,0,0,-
COC(=O)Nc1ccc(OCc2ccccc2)cc1,0,0,0,0,-
CCCc1c(C(=O)Nc2ccc(C(F)(F)F)cc2)cnn1-c1ccccc1,0,0,0,65,0
CN(CCCN1CCOCC1)C(=O)c1cc(COc2cccc(C(F)(F)F)c2)on1,0,0,0,0,-
